Experimental data as given in PubChem BioAssay (NCI).
About 83,000 compounds went through this panel and 20% of them were active in at least one assay; those are over-represented in the sample as a whole.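 A percent growth of 40 corresponds to 60% growth inhibition; 0 means no net growth; -100 means all cells died. Active threshold: below 10.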 Unmarked numbers belong to inactive results. The source made the active and inactive calls.

How the values were obtained:
Test in all cases: NCI-60 one-dose screen, 48 h (100 = growth as untreated, 0 = no growth, -100 = all killed)
Conditions in all cases: 10 µM
[1] = tested on: SK-MEL-2 melanoma
[2] = tested on: EKVX NSCLC
[3] = tested on: SN12C renal
[4] = tested on: UO-31 renal
[5] = tested on: TK-10 renal
[6] = tested on: ACHN renal
[7] = tested on: CAKI-1 renal
[8] = tested on: A498 renal
[9] = tested on: CCRF-CEM leukemia
[10] = tested on: MOLT-4 leukemia
[11] = tested on: SR leukemia
[12] = tested on: RPMI-8226 leukemia
[13] = tested on: OVCAR-8 ovarian
[14] = tested on: OVCAR-5 ovarian
[15] = tested on: OVCAR-4 ovarian
[16] = tested on: SK-OV-3 ovarian
[17] = tested on: IGROV1 ovarian
[18] = tested on: OVCAR-3 ovarian
[19] = tested on: HS 578T breast
[20] = tested on: NCI/ADR-RES ovarian

Compound | growth [1] | growth [2] | growth [3] | growth [4] | growth [5] | growth [6] | growth [7] | growth [8] | growth [9] | growth [10] | growth [11] | growth [12] | growth [13] | growth [14] | growth [15] | growth [16] | growth [17] | growth [18] | growth [19] | growth [20]
C=CCNCCCN1C(=O)c2ccc3c4c(ccc(c24)C1=O)C(=O)N(CCCNCC=C)C3=O | -35.6% (active) | -78.7% (active) | -77.7% (active) | -44.3% (active) | -3.01% (active) | -9.77% (active) | -42.8% (active) | -71% (active) | 4.96% (active) | -3.33% (active) | -12.8% (active) | 11.3% | -14.5% (active) | -44.6% (active) | -98.5% (active) | -36.9% (active) | -70.3% (active) | -18.1% (active) | -41.3% (active) | -7.11% (active)
CCOC(=O)C(CCC1=NC(C)(C)CC(C)O1)C(=O)OCC (stereo not given) | 34.1% | 107% | 95.7% | 77.5% | 101% | 6.26% (active) | 45.7% | 106% | 111% | 68.8% | 68.6% | 111% | 85.5% | 62.5% | 90.6% | 101% | 96.2% | 107% | 95.3% | 83%
CC1(C)CC(OCCCC[P+](c2ccccc2)(c2ccccc2)c2ccccc2)CC(C)(C)N1O | -23.4% (active) | 3.22% (active) | 4.65% (active) | -18.8% (active) | -21.1% (active) | -8.25% (active) | -25.7% (active) | -5.35% (active) | -37.1% (active) | 0.462% (active) | 11.7% | -73.5% (active) | 6.29% (active) | 18.2% | 21.5% | -13.4% (active) | -21% (active) | -46.1% (active) | -10.5% (active) | 55.2%
Cc1ccc(NS(=O)(=O)c2ccccc2)c(NS(=O)(=O)c2ccccc2)c1 | 98.6% | 93.8% | 90.4% | 69.4% | 112% | 94.3% | 93.2% | 115% | 96% | 105% | 117% | 93.4% | 105% | 104% | 97% | 102% | 107% | 98% | 91.1% | 94.7%
Cc1cc(C#Cc2ccccc2)ccc1-n1c(/C=C/c2cc(O)ccc2O)nc2ccccc2c1=O | -12.9% (active) | -7.48% (active) | -5.43% (active) | -27.9% (active) | 29.7% | 8.83% (active) | -5.93% (active) | 41% | 7.82% (active) | 3.81% (active) | -26% (active) | -18.1% (active) | 16.3% | -24.5% (active) | 19.2% | -49.3% (active) | -12.6% (active) | -46.2% (active) | 31.8% | 6.37% (active)
COc1ccc(Cn2cc3c(c2-c2cc(OC)c(OC)c(OC)c2)CCc2cnoc2-3)cc1[N+](=O)[O-] | 43.4% | 20.4% | 43.4% | 36.9% | 76.4% | 60.4% | 16.1% | 45.2% | 22% | 30% | 22% | 27.9% | 48.7% | 58.6% | 47% | -12.7% (active) | 9.29% (active) | -23.6% (active) | 3.07% (active) | 5.02% (active)
COC(=O)CCCCCCCCC(C)c1ccc(C(C)=O)cc1 (stereo not given) | 96% | 95.3% | 110% | 96.9% | 98.3% | 99.3% | 97.6% | 112% | 111% | 89.8% | 94.2% | 121% | 104% | 98.4% | 120% | 102% | 110% | 108% | 93.9% | 103%
CCOc1nc(-c2ccccc2)cc2c(O)c(C(=O)NCCCO)[nH]c(=O)c12 | 92.7% | 108% | 103% | 79.6% | 146% | 91.6% | 87.8% | 93.5% | 68% | 97% | 141% | 51.2% | 108% | 92.4% | 103% | 84.6% | 57.6% | 93.1% | 100% | 113%
COc1ccc2c(c1)/C(=C/c1cc(OC)c(OC)c(OC)c1)C(=O)N2C | 24.3% | 47.3% | 25.3% | 16.9% | 22.1% | 26.9% | -8.56% (active) | 23.4% | 20.4% | 16% | 17% | -25.2% (active) | 28.8% | 66.4% | 47.3% | 19.3% | 0.661% (active) | -72% (active) | -12.4% (active) | 2.46% (active)
COc1ccc(Cn2cc3c(c2-c2ccccc2)CC(C)(C)c2cnoc2-3)cc1 | 53% | 38.7% | 50.6% | 43.9% | 75% | 53.9% | 6.85% (active) | 49.4% | 22.7% | 40% | 24.5% | 32.2% | 50.4% | 78% | 60.4% | 20% | 44.6% | 6.6% (active) | 9.84% (active) | 18.7%
Oc1ccc(Cn2cc3c(c2-c2ccccc2)CCc2cnoc2-3)cc1 | 102% | 80.2% | 91.7% | 88.8% | 111% | 90% | 81.7% | 104% | 99.1% | 80.5% | 76.8% | 82.1% | 100% | 105% | 95.8% | 94.4% | 120% | 107% | 106% | 86.2%
CC1(C)Cc2c(cn(Cc3ccccc3)c2-c2ccccc2)-c2oncc21 | 102% | 85.2% | 97% | 89.7% | 106% | 99.9% | 79.8% | 126% | 94.2% | 86.1% | 86.8% | 74.8% | 101% | 111% | 98.5% | 96.4% | 121% | 110% | 103% | 92.5%
Nc1ccc2c(c1)Cc1cc(N)c(Cl)cc1-2 | 102% | 57.2% | 89.8% | 52.6% | 115% | 98.5% | 94.1% | 118% | 79.8% | 90% | 88.8% | 96.8% | 97.9% | 112% | 84% | 113% | 98.2% | 124% | 89.8% | 107%
COc1cc(NS(C)(=O)=O)ccc1Nc1c2ccc(Cl)cc2nc2c(OC)cccc12 | -45.2% (active) | 70.4% | -10.7% (active) | 5.23% (active) | -55.3% (active) | -46.4% (active) | -37% (active) | -8.95% (active) | 2.75% (active) | -2.38% (active) | -16.5% (active) | -19.6% (active) | 11.7% | -11.9% (active) | 62.4% | -5.68% (active) | 19.3% | 22.4% | 20.2% | 25.8%
CCN(CC)CC(O)Cc1ccc(OC)cc1 (stereo not given) | 96% | 98.7% | 104% | 103% | 96.5% | 108% | 101% | 96.7% | 98.9% | 95.7% | 104% | 108% | 110% | 106% | 113% | 114% | 122% | 125% | 107% | 113%
COc1ccc(NC(=O)CCn2cnc3c(cc(-c4ccccc4)n3-c3ccccc3)c2=O)cc1 | 104% | 85.8% | 85.1% | 88.8% | 105% | 82% | 78.3% | 108% | 93.3% | 104% | 95.7% | 93.4% | 102% | 94.7% | 72.1% | 58.1% | 78.9% | 98% | 46% | 63%
